Source: PubChem BioAssay (NCATS)
Results filed as inconclusive are left out. Calls of active or inactive are those of the source. Calls come from the whole dose curve; as a rule, active = well fitted inhibition curve with a large enough effect; inconclusive = small, poorly fitted or top-dose-only effect; inactive = no such curve, though single readings can be large or run the other way. *1 amine or outer side, *2 acyl side, *3 side chain or, on linkers, in order; H or OH if unused. Where a SMILES comes first, the peptide text is derived from it. Bridges are numbered along the chain shown (N, C = ends). X6 = O=C(CCC[*:2])[*:1]
Potency is the fitted concentration of half-maximal effect.

Experiment: Primary fluorescence-based thiol-reactive (MSTI) qHTS assay for identification of artifact compounds. (AID 1845221); note: nearly all actives have a fitted effect of over 65% in size;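 for activity change, negative = thiol reactive: thiol-reactive compounds lower the probe fluorescence signal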
Settings: MSTI thiol-reactivity probe, 1 h; series mostly up to 53.8 µM; activity change, negative = thiol reactive: at the top concentration
Summary of the method: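 One-hour, room-temperature, dark incubation of compound with 4 uM MSTI in PBS (pH 7.4, 2% DMSO) precedes a fluorescence read at 525 nm excitation, 598 nm emission; Hill-equation fitting yields concentration-response values.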
With `N[C@H]1C[C@H]1c1ccc(-c2cccc(O)c2)cc1` the Potency was “inactive”.
For `CC(C)NC[C@H](O)COc1ccc(CCOCC2CC2)cc1`, the “activity change, negative = thiol reactive” value (shortened to “activity change”) was 30.3% (inactive).
In the case of `CC1(C)CCC(C)(C)c2cc([C@@H](O)C(=O)Nc3ccc(C(=O)O)cc3F)ccc21`, the “activity change” value is reported as 135% (inactive).
In the case of `CCOc1nc2cccc(C(=O)OCc3oc(=O)oc3C)c2n1Cc1ccc(-c2ccccc2-c2noc(O)n2)cc1`, the “activity change” value is reported as 236% (inactive).
In the case of `COc1cc(/C=C/C(=O)O[C@H]2[C@H](O)[C@@H](CO)O[C@@]2(CO)O[C@H]2O[C@H](COC(=O)c3ccc(O)cc3)[C@@H](O)[C@H](O)[C@H]2O)cc(OC)c1OC`, the “activity change” value is reported as 43.3% [at 25.6 µM] (inactive).
In the case of `O=C1NC(=Nc2ccccc2F)S/C1=C\c1ccc(C(=O)O)cc1`, the “activity change” value is reported as -5.11% (inactive).
With `CC1(C)CC[C@]2(C(=O)O)CC[C@]3(C)C(=CCC4[C@@]5(C)CC[C@H](O[C@@H]6O[C@H](C(=O)O)[C@@H](O)[C@H](O)[C@H]6O)C(C)(CO)C5CC[C@]43C)C2C1` (stereo not given in full) the “activity change” value was 507% [at 25.6 µM] (inactive).
With `CC1=C(C)C(=O)OC(C(C)C2C(O)CC3C4C5OC5C5(O)CC(OC6OC(CO)C(O)C(O)C6O)CC(O)C5(C)C4CCC32C)C1` (stereo not given) the “activity change” value was 75.4% [at 25.6 µM] (inactive).
In the case of `O=C(c1ccc(C#Cc2cccc(F)c2)cn1)N1CC2CC2C1` (stereo not given), the “activity change” value is reported as 122% (inactive).
In the case of `Nc1ccn([C@@H]2C(F)=C(CO)[C@@H](O)[C@H]2O)c(=O)n1`, the “activity change” value is reported as -1.9% (inactive).
In the case of `CC[C@H]1OC(=O)C[C@@H](O)[C@H](C)[C@@H](O[C@@H]2O[C@H](C)[C@@H](O)[C@H](N(C)C)[C@H]2O)[C@@H](CCN2C[C@H](C)C[C@H](C)C2)C[C@@H](C)C(=O)/C=C/C(C)=C/[C@@H]1CO[C@@H]1O[C@H](C)[C@@H](O)[C@@H](OC)[C@H]1OC`, the “activity change” value is reported as 0.11% (inactive).
For `CC1(C)C[C@H]2C3=CCC4[C@@]5(C)CC[C@H](O[C@H]6O[C@H](C(=O)O)[C@@H](O)[C@H](O)[C@H]6O[C@H]6O[C@H](CO)[C@@H](O)[C@H](O)[C@H]6O[C@@H]6O[C@H](CO)[C@@H](O)[C@H](O)[C@H]6O)[C@](C)(CO)C5CC[C@@]4(C)[C@]3(C)CC[C@@]2(C)[C@H](O[C@@H]2OC[C@H](O)[C@H](OC3O[C@H](CO)[C@@H](O)[C@H](O)[C@H]3O)[C@H]2O)[C@@H]1O` (stereo not given in full), the activity change, negative = thiol reactive was 48.1% [at 11.5 µM] (inactive).
In the case of `Cc1cc(O)cc(Oc2cc(C)c(C(=O)O)c(O)c2)c1`, the Potency is reported as 3.36 µM (active).
With `COC(=O)[C@H](OC(C)=O)[C@H]1C(C)(C)C(=O)[C@H]2CC3=C4CC(=O)O[C@@H](c5ccoc5)[C@]4(C)CCC3[C@@]1(C)C2=O` (stereo not given in full) the “activity change” value was 19.5% [at 25.6 µM] (inactive).
In the case of `C=C1CC[C@@H]2[C@](C)(CO[C@@H]3O[C@H](CO)[C@@H](O)[C@H](O)[C@H]3O)CCC[C@@]2(C)[C@@H]1CCC1=CCOC1=O`, the “activity change” value is reported as 136% [at 25.6 µM] (inactive).
For `O=C1C[C@@H](c2ccc(O)cc2)Oc2cc(O)ccc21`, the “activity change” value was -15.3% (inactive).
With `N[C@@H](CC(=O)N1CCn2c(nnc2C(F)(F)F)C1)Cc1[nH]nc2c(F)c(F)ccc12` the “activity change” value was -21.7% (inactive).
In the case of `C[C@]1(OC(=O)/C=C/c2ccccc2)C[C@H](O)[C@]2(O)C=CO[C@@H](O[C@@H]3O[C@H](CO)[C@@H](O)[C@H](O)[C@H]3O)C12` (stereo not given in full), the “activity change” value is reported as 21.2% [at 25.6 µM] (inactive).
For `O=C(O)c1ccc(CCCc2ccc(OCCc3ccc(F)cc3)cc2)o1`, the “activity change” value was 126% (inactive).
In the case of `CC[C@H](C)[C@@H]1NC(=O)[C@H](Cc2ccc(OC)cc2)NC(=O)CCCSC[C@@H](C(=O)N2CCC[C@H]2C(=O)N[C@@H](CC(C)C)C(=O)NCC(N)=O)NC(=O)[C@H](CC(N)=O)NC(=O)[C@H](CCC(N)=O)NC1=O` (Y(Me)IQNCPLG-NH2; linker N-5 via X6), the “activity change” value is reported as 93.9% (inactive).
For `CC1(CO)CC2C(O)C(=O)C3(CO)CC3(C)C2C1` (stereo not given), the “activity change” value was -4.12% (inactive).
For `COc1cc(NC(=O)c2ccccn2)ccc1Cl`, the “activity change” value was 43.4% (inactive).
For `C[C@@H]1O[C@@H](O[C@H]2[C@H](O[C@H]3CO[C@@H](O[C@H]4CC[C@@]5(C)C(CC[C@]6(C)C5CC[C@]57OC[C@@]8(CC[C@](C)(CO)CC85)[C@H](O)C[C@]76C)C4(C)C)[C@H](O[C@@H]4O[C@H](CO)[C@@H](O)[C@H](O)[C@H]4O)[C@H]3O)O[C@H](CO)[C@@H](O)[C@@H]2O)[C@H](O)[C@H](O)[C@H]1O` (stereo not given in full), the activity change, negative = thiol reactive was 26.5% [at 11.5 µM] (inactive).
With `COC(=O)C1=COC(OC2OC(CO)C(O)C(O)C2O)C2C1CC(OC(=O)C(O)CC(=O)O)C2C` (stereo not given) the Potency was 13 µM (active).
With `c1ccc(Cc2ncc3c(n2)CCNCC3)cc1` the “activity change” value was -1.59% (inactive).
For `COC(=O)C1C(CC(C)=O)C=CC(O)C12Oc1cc(C)cc(O)c1C2=O` (stereo not given), the Potency was 5.85 µM (active).
With `CC(=O)OC[C@@]12[C@@H](OC(C)=O)C[C@@H](C)[C@](C)([C@@H]3C[C@H]4C=CO[C@H]4O3)[C@H]1CCC[C@]21CO1` the “activity change” value was 27.7% [at 25.6 µM] (inactive).
In the case of `COc1cc(C2Oc3c(OC)cc(CCCO[C@@H]4O[C@H](CO)[C@@H](O)[C@H](O)[C@H]4O)cc3C2CO)ccc1O` (stereo not given in full), the Potency is reported as 13 µM (active).
For `COc1cc(/C=C/C(=O)OC[C@H]2O[C@H](O[C@]3(CO)O[C@H](CO)[C@@H](O)[C@@H]3O)[C@H](O)[C@@H](O)[C@@H]2O)cc(OC)c1O`, the “activity change” value was -2.93% [at 25.6 µM] (inactive).
For `C[C@]1(O)CC[C@@H]2C(C(=O)O)=CO[C@@H](O[C@@H]3O[C@H](COC(=O)c4ccc(O)cc4)[C@@H](O)[C@H](O)[C@H]3O)[C@@H]21`, the Potency was 10.3 µM (active).
